The full ranking holds about 1,600 compounds; the median of “Hit score” is about 0.13, and the highest 2% start at about 0.46. Many of the other results were omitted from the sample, so the highest values are more common in it than they were.

The assay relates to SARS-CoV-2. The assay can be described thus: Antiviral activity against SARS-CoV-2 (USA-WA1/2020 strain) measured by imaging in HRCE cells at MOI 0.4 after 96 hrs (reported as hit score from 0-1 for on-disease vs off-disease activity: scores >0.6 considered hits). It counts as functional, Homo sapiens.
With `C[C@]1(Cn2ccnn2)[C@H](C(=O)O)N2C(=O)C[C@H]2S1(=O)=O` [TAZOBACTAM], the Hit score is 0.04532. In turn, `CN(C)C(=O)Oc1cc(OC(=O)N(C)C)cc(C(O)CNC(C)(C)C)c1` (centres undefined) [BAMBUTEROL] yielded a Hit score of 0.1323. The result for `Cc1cc(S(=O)(=O)[O-])c2c(C)ccc(C(C)C)cc1-2.[Na+]` [SODIUM GUALENATE] reads 0.2044; that for `CC(C)NCC(O)COc1cccc2[nH]ccc12` (centres undefined) [PINDOLOL], 0.3758; that for `CCC(c1ccccc1)c1c(O)c2ccccc2oc1=O` (centres undefined) [PHENPROCOUMON], 0.1829. In the case of `COc1ccccc1OCCNCC(O)COc1cccc2[nH]c3ccccc3c12` (centres undefined) [CARVEDILOL], the Hit score is recorded as 0.5244. As for `CO/N=C(\C(=O)N[C@@H]1C(=O)N2C(C(=O)OCOC(=O)C(C)(C)C)=C(C)CS[C@H]12)c1csc(N)n1`, the Hit score amounted to 0.2495. On to `N=C(NCCCCCCNC(=N)NC(=N)Nc1ccc(Cl)cc1)NC(=N)Nc1ccc(Cl)cc1` [CHLORHEXIDINE], for which the Hit score is 0.08739. As for `CC(C)OC(=O)[C@H](C)N[P@@](=O)(OC[C@H]1O[C@@H](n2ccc(=O)[nH]c2=O)[C@](C)(F)[C@@H]1O)Oc1ccccc1`, the figure is 0.2594. Take `COC(=O)N[C@H](C(=O)N1CCC[C@H]1c1ncc(-c2ccc(-c3ccc(-c4cnc([C@@H]5CCCN5C(=O)[C@@H](NC(=O)OC)C(C)C)[nH]4)cc3)cc2)[nH]1)C(C)C`: the Hit score amounted to -0.06011.

Turning to `CCCCCC(=O)O[C@]1(C(C)=O)CC[C@H]2[C@@H]3CCC4=CC(=O)CC[C@]4(C)[C@H]3CC[C@@]21C` [HYDROXYPROGESTERONE CAPROATE], the Hit score was 0.1371. As for `C=CC[N+]1([C@H]2C[C@H]3[C@@H]4CC[C@H]5C[C@H](O)[C@@H](N6CCOCC6)C[C@]5(C)[C@H]4CC[C@]3(C)[C@H]2OC(C)=O)CCCC1` [ROCURONIUM], the figure is 0.1086; as for `CC/C=C\C/C=C\C/C=C\C/C=C\C/C=C\CCCC(=O)O` [ICOSAPENT], 0.1484. The compound `C=C1CC[C@H](O)C/C1=C/C=C1\CCC[C@]2(C)[C@@H]([C@H](C)CCCC(C)C)CC[C@@H]12` [CHOLECALCIFEROL] gave a Hit score of 0.2186. As for `CCCCc1nc(C)c(CC(=S)N(C)C)c(=O)n1Cc1ccc(-c2ccccc2-c2nnn[nH]2)cc1`, the figure is 0.1262. `CC(C)(C)NC[C@H](O)COc1cccc2c1CCCC2=O` [LEVOBUNOLOL]: the Hit score is recorded as 0.1851. The result for `CCCOC(C(=O)OC1CCN(C)CC1)(c1ccccc1)c1ccccc1.Cl` reads 0.3138. On to `O=C(Nc1ccc(Cl)cc1)Nc1ccc(Cl)c(Cl)c1` [TRICLOCARBAN], for which the Hit score is recorded as 0.4616.

The compound `C[C@H]1C[C@@H]2[C@H]([C@@H](O)C[C@@]3(C)[C@H]2CC[C@]3(O)C(=O)CO)[C@@]2(C)C=CC(=O)C=C12` [METHYLPREDNISOLONE] yielded a Hit score of 0.1629. The result for `C=C1/C(=C\C=C2/CCC[C@]3(C)[C@@H]([C@H](C)/C=C/[C@H](C)C(C)C)CC[C@@H]23)C[C@@H](O)C[C@@H]1O` [DOXERCALCIFEROL] reads 0.4621. As to `C=C1CC[C@H](O)C/C1=C/C=C1\CCC[C@]2(C)[C@@H]([C@H](C)CCCC(C)(C)O)CC[C@@H]12` [CALCIFEDIOL ANHYDROUS], the Hit score is recorded as 0.4579. Turning to `CCc1cc2c(cc1CC)CC(NC[C@H](O)c1ccc(O)c3[nH]c(=O)ccc13)C2` [INDACATEROL], the Hit score was -0.2891. As for `COc1ccccc1OCC(O)CO` (centres undefined) [GUAIFENESIN], the figure is 0.2008; as for `CO[C@H]1/C=C/O[C@@]2(C)Oc3c(C)c(O)c4c(O)c(cc(O)c4c3C2=O)NC(=O)/C(C)=C\C=C\[C@H](C)[C@H](O)[C@@H](C)[C@@H](O)[C@@H](C)[C@H](OC(C)=O)[C@@H]1C` [RIFAMYCIN], 0.1815.

Consider `Cc1ccc2c(Cl)cc(Cl)c(O)c2n1` [CHLORQUINALDOL], for which the Hit score is reported as 0.2863. As to `O=C(CNc1cccc(Cl)c1)NC1CCCN(c2ncnc3[nH]ccc23)C1` (centres undefined), the Hit score is recorded as 0.1071. Regarding `CC(=O)c1c(C)c2cnc(Nc3ccc(N4CCNCC4)cn3)nc2n(C2CCCC2)c1=O` [PALBOCICLIB], the Hit score was 0.007482.

With `C[C@@H]1CCO[C@H]2Cn3cc(C(=O)NCc4ccc(F)cc4F)c(=O)c(O)c3C(=O)N12` [DOLUTEGRAVIR], the Hit score is given as -0.02185. Consider `CC[C@H]1[C@@H](O)[C@@H]2[C@H](CC[C@]3(C)[C@@H]([C@H](C)CCC(=O)O)CC[C@@H]23)[C@@]2(C)CC[C@@H](O)C[C@@H]12` [OBETICHOLIC ACID], for which the Hit score is reported as 0.5073.

For `COc1ccc2c(c1)c(CC(=O)OCC(C(=O)O)c1ccccc1)c(C)n2C(=O)c1ccc(Cl)cc1` (centres undefined), the Hit score came to 0.05914. Regarding `C=C1/C(=C\C=C2/CCC[C@]3(C)[C@@H]([C@H](C)/C=C/[C@@H](O)C4CC4)CC[C@@H]23)C[C@@H](O)C[C@@H]1O` [CALCIPOTRIENE], the Hit score came to 0.6212. `C[C@H]1c2cccc(O)c2C(=O)C2=C(O)[C@]3(O)C(=O)C(C(N)=O)=C(O)[C@@H](N(C)C)[C@@H]3[C@@H](O)[C@@H]21.O` [DOXYCYCLINE] had a Hit score of -0.02175.

`OC(CCN1CCCC1)(c1ccccc1)C1CCCCC1` (stereo not drawn) [PROCYCLIDINE]: the Hit score came to 0.2175. As for `C=C1/C(=C\C=C2/CCC[C@]3(C)[C@@H]([C@H](C)CC[C@@H](O)C(C)C)CC[C@@H]23)C[C@@H](O)C[C@@H]1O` [TACALCITOL], the figure is 0.4469.

Values taken from ChEMBL document CHEMBL4303122, “Identification of potential treatments for COVID-19 through artificial intelligence-enabled phenomic analysis of human cells infected with SARS-CoV-2” (2020).
